Reference: PubChem BioAssay (NCATS)
Several values for one entry are separate records, joined by “and”; a condition that tells them apart may be missing. Equal values may be shown once. Inconclusive results are not listed. Where a call stands in place of a potency, no number is given. A number with no mark means an inactive call. Activity calls are given as the source filed them. The call rests on the fitted dose curve; in most records, active means well fitted inhibition curve with a large enough effect; inconclusive means small, poorly fitted or top-dose-only effect; inactive means flat fitted curve, though single readings scatter.

biological target: Glutathione peroxidase 1 (Homo sapiens) (UniProt P07203); experiment: Primary qHTS Assay for Inhibitors of Recombinant Selenoprotein Glutathione Peroxidase 1 (GPX1) (AID 1845191); details: recombinant GPX1, GR-coupled NADPH fluorescence, 15 min; series mostly up to 48.8 µM; activity, negative = inhibition: at the top concentration; further: nearly all actives have a fitted effect of over 65% in size
Source text: Assay Provider: Elias S.J. Arner MD PhD.
Department of Medical Biochemistry and Biophysics
Karolinska Institutet, Solna, Stockholm, Sweden
Selenoprotein glutathione peroxidases (GPX), like the ubiquitously expressed GPX1 and the ferroptosis modulator GPX4, enact their antioxidant activities by reducing hydroperoxides using glutathione. […] GPX1 and GPX4 inhibitors have thus shown promise as anti-cancer agents. Existing inhibitors are often promiscuous, or modulate GPX activity only indirectly, so novel direct inhibitors identified through screening against GPX1 and GPX4 could be valuable. Here, we developed optimized glutathione reductase (GR)-coupled GPX assays for the biochemical high-throughput screen (HTS) of almost 12,000 compounds with known mechanisms of action. Initial hits were triaged using a GR counter-screen, assessed for isoform specificity using a separate GPX2 assay, and were assessed for general selenocysteine-targeting activity using a thioredoxin reductase (TXNRD1) assay. With this suite of assays, we identified novel GPX1/GPX2- and GPX4-specific inhibitors and can here present a validated pipeline for future discovery research for selenoprotein-targeting agents.
SEQUENCE No. (e.g., 1, 2, 3, etc.); […] (e.g., Cells, Incubation, Reagent, etc.); VALUE; DESCRIPTION.
1; Reagent 1; 3 uL; GPx1 enzyme or no enzyme control in 1536-well, black, solid Greiner assay plate.
2; Compound; 25 nL; Kalypsis pin tool (Wako USA) equipped with a 1536-well pin head.
3; Incubation; 30 min; room temperature.
4; Reagent 2; 1 uL; 10 nM GPX1, 1 mM GSH, 0.5 mM CHP, 0.5 mM NADPH, 100 nM GR, 0.01% BSA substrate
5; Detection; Fluorescence; ViewLux microplate reader, excitation 340 nm and emission 450 nm.
6; Incubation; 15 min; room temperature.
7; Detection; Fluorescence; ViewLux microplate reader, excitation 340 nm and emission 450 nm.
NOTES (numbers refer to Sequence numbers above)
1. 3 uL of 16.66 nM GPX1 and 0.016% BSA in assay buffer (50 mM Tris-HCl, 2 mM EDTA (pH 7.5), 150 mM NaCl) was added to columns 3-48 of 1536-well assay plates using a BioRAPTR Flying Reagent Dispenser (Let's Go Robotics (LGR), Carlsbad, CA). A no-enzyme control (0.01% BSA in TES assay buffer) was added to columns 1-2.
2. 25 nL of test compounds and DMSO controls were added to each well with a pin tool (Kalypsys).
3. The assay plates were incubated for 30 minutes at room temperature.
4. 1 uL of master mix (500 nM glutathione reductase (GR), 5 mM reduced glutathione (GSH), 2.5 mM NADPH in assay buffer) was added. 1 uL of cumene hydroperoxide (CHP) ([2.5 mM] in 50% EtOH) was then added within 5 minutes to initiate the reaction. Final concentrations were: 10 nM GPX1, 1 mM GSH, 0.5 mM CHP, 0.5 mM NADPH, 100 nM GR, 0.01% BSA.
5. Initial fluorescence readout (t=0) at 340/450 nm was measured using a ViewLux multimodal detector (PerkinElmer, Waltham, MA).
7. Endpoint fluorescence readout (t=15) at 340/450 nm was measured 15 min after room temperature incubation.
Potency means the concentration at half of the fitted maximal effect.

Chain of Glutathione peroxidase 1 (Homo sapiens) (P07203 whole entry, looked up): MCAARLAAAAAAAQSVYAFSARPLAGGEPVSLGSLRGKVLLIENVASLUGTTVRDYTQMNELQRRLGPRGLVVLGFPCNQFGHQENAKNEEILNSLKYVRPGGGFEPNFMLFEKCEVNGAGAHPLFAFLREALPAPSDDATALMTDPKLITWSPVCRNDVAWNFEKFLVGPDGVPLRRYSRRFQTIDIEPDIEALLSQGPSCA

| Structure (SMILES) | outcome | Potency | activity, negative = inhibition [%] |
| --- | --- | --- | --- |
| CN1C(=O)CC[C@H]1c1cccnc1 | inactive |  |  |
| C[N+](C)(C)CCOC(=O)CCC(=O)OCC[N+](C)(C)C |  | inactive |  |
| CCn1ccnc1CC1COc2ccccc2O1 (stereo not given) | inactive |  |  |
| Brc1c(NC2=NCCN2)ccc2nccnc12 |  | inactive |  |
| NC(=O)c1ncn([C@@H]2O[C@H](CO)[C@@H](O)[C@H]2O)c1O |  | inactive |  |
| CCN(CC)CCOCCOC(=O)C1(c2ccccc2)CCCC1 |  | inactive |  |
| O=C(O)CN(CCN(CC(=O)O)CC(=O)O)CCN(CC(=O)O)CC(=O)O |  | inactive |  |
| CN(C)CCCN1c2ccccc2Sc2ccccc21 |  | inactive |  |
| COC(=O)[C@H]1[C@H]2C[C@@H]3c4[nH]c5cc(OC)ccc5c4CCN3C[C@H]2C[C@@H](OC(=O)c2cc(OC)c(OC)c(OC)c2)[C@@H]1OC |  | inactive |  |
| O=C(CCCN1CCC(O)(c2cccc(C(F)(F)F)c2)CC1)c1ccc(F)cc1 |  |  | 3.05 |
| CC(=O)OCC1=C(C(=O)O)N2C(=O)[C@@H](NC(=O)Cc3cccs3)[C@H]2SC1 |  | 10.1 µM (active) |  |
| CC1=NS(=O)(=O)c2cc(Cl)ccc2N1 |  | inactive |  |
| Cc1nc2ccccn2c(=O)c1CCN1CCC(C(=O)c2ccc(F)cc2)CC1 |  |  | 2.24 |
| COc1cc(C(=O)OCCCN2CCCN(CCCOC(=O)c3cc(OC)c(OC)c(OC)c3)CC2)cc(OC)c1OC |  | inactive |  |
| Cc1nnc(SCC2=C(C(=O)O)N3C(=O)[C@@H](NC(=O)Cn4cnnn4)[C@H]3SC2)s1 |  | 20.2 µM (active) |  |
| CCCN1C[C@H](CSC)C[C@@H]2c3cccc4[nH]cc(c34)C[C@H]21 |  | inactive |  |
| CCCN(CCC)C(=O)C(CCC(=O)O)NC(=O)c1ccccc1 (stereo not given) |  | inactive |  |
| CCNC(=O)N1CCN(CCCC(c2ccc(F)cc2)c2ccc(F)cc2)CC1 | inactive |  |  |
| Cc1cccc(C)c1NC(=O)C(C)N (stereo not given) |  | inactive |  |
| COC(=O)[C@@H](N)Cc1ccc(O)c(O)c1 |  |  | -5.4 |

| Structure (SMILES) | outcome | Potency | activity, negative = inhibition [%] |
| --- | --- | --- | --- |
| NS(=O)(=O)c1cc2c(cc1Cl)NC(C1CC3C=CC1C3)NS2(=O)=O (stereo not given) |  | inactive |  |
| C[C@]12C=CC(=O)C=C1CC[C@H]1[C@@H]3C[C@@H](O)[C@](O)(C(=O)CO)[C@@]3(C)C[C@H](O)[C@@]12F |  | inactive |  |
| CCN(Cc1ccncc1)C(=O)C(CO)c1ccccc1 (stereo not given) |  | inactive |  |
| NC(=O)N1c2ccccc2C=Cc2ccccc21 |  | inactive |  |
| CC(C)(C)NCC(O)c1cc(O)cc(O)c1 (stereo not given) |  | inactive |  |
| OC(CCN1CCCCC1)(c1ccccc1)C1CCCCC1 (stereo not given) |  | inactive |  |
| CC(C)(C)c1ccc(C(=O)CCCN2CCC(OC(c3ccccc3)c3ccccc3)CC2)cc1 |  | inactive |  |
| Cc1scc2c1N(C(=O)CN1CCN(C)CC1)c1ccccc1NC2=O |  |  | -18.8 |
| CC(C)COCC(CN(Cc1ccccc1)c1ccccc1)N1CCCC1 (stereo not given) |  | inactive |  |
| O=c1[nH]c(=O)n([C@H]2C[C@H](O)[C@@H](CO)O2)cc1Br |  | inactive |  |
| CCCNC(C)C(=O)Nc1ccccc1C (stereo not given) |  | inactive |  |
| O=C1NCN(c2ccccc2)C12CCN(CCCC(c1ccc(F)cc1)c1ccc(F)cc1)CC2 |  |  | -2.43 |
| c1cnc(N2CCN(Cc3ccc4c(c3)OCO4)CC2)nc1 |  |  | -13.1 |
| C[N+](C)(C)CCCCCCCCCC[N+](C)(C)C |  | inactive |  |
| COC(=O)C1=C(C)NC(C)=C(C(=O)OC(C)(C)CN(C)CCC(c2ccccc2)c2ccccc2)C1c1cccc([N+](=O)[O-])c1 (stereo not given) |  | inactive |  |
| CNCCC(Oc1ccccc1OC)c1ccccc1 (stereo not given) |  |  | -14.2 |
| CO[C@@]1(NC(=O)CSCC#N)C(=O)N2C(C(=O)O)=C(CSc3nnnn3C)CS[C@@H]21 |  | 4.04 µM (active) and 25.1 µM (active) |  |
| CN(C)CCOC(=O)COc1ccc(Cl)cc1 |  | inactive |  |
| CCC(=O)c1ccc2c(c1)N(CCCN(C)C)c1ccccc1S2 |  | inactive |  |
| NC(N)=N/N=C/c1c(Cl)cccc1Cl |  | inactive |  |
